Laboratory results as given in PubChem BioAssay (NCATS).
Inconclusive results are not listed. Activity calls are given as the source filed them. Unless noted, the call rests on the fitted dose curve; in most records, active means well fitted curve in the direction sought with a large enough effect; inconclusive means small, poorly fitted or top-dose-only effect, or another doubt; inactive means no such curve, though single readings can be large; an effect the other way counts as inactive or inconclusive.

Tests used:
[1] = target: Rap guanine nucleotide exchange factor 3 (Homo sapiens) (UniProt O95398); assay: Confirmatory qHTS for agonist of cAMP-regulated guanine nucleotide exchange factor 3 (EPAC1) (AID 1645881);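 further: EPAC1 catalysed release of BODIPY-GDP from Rap1B seen as fluorescence loss; 100% = effect of cAMP agonist control; nearly all actives have a fitted effect of over 75% in size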
Sequence of Rap guanine nucleotide exchange factor 3 (Homo sapiens) (O95398 whole entry, looked up): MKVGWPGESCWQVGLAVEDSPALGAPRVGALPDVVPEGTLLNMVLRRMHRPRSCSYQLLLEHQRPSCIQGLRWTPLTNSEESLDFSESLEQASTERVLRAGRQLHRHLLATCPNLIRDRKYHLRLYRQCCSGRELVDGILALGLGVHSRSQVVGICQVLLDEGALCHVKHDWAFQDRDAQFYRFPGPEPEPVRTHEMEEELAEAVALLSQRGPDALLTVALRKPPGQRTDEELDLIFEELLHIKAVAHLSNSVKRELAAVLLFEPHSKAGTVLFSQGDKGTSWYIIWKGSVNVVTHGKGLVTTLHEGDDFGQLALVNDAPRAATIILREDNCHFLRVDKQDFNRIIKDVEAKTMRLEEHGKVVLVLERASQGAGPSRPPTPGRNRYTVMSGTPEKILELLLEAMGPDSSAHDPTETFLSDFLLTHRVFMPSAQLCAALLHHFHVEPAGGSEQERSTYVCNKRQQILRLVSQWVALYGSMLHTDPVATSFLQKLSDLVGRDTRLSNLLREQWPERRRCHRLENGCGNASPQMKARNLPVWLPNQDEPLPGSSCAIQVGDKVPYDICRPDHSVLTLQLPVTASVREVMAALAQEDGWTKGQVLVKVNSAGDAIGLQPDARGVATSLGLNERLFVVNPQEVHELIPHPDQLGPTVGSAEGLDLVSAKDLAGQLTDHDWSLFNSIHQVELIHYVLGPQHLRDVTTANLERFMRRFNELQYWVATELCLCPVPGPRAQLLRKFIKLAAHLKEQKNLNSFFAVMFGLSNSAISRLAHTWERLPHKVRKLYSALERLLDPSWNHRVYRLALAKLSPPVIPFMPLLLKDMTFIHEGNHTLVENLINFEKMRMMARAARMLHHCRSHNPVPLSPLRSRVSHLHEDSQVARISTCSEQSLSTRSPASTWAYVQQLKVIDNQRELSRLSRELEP

[2] = target: Rap guanine nucleotide exchange factor 4 (Homo sapiens) (UniProt Q8WZA2); assay: Confirmatory qHTS for agonist of cAMP-regulated guanine nucleotide exchange factor 4 (EPAC2) (AID 1645884);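 further: nucleotide exchange releases bodipy-GDP from Rap1 and this lowers its fluorescence; nearly all actives have a fitted effect of over 65% in size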; further: potency means the concentration at half of the fitted maximal effect
Sequence of Rap guanine nucleotide exchange factor 4 (Homo sapiens) (Q8WZA2 whole entry, looked up): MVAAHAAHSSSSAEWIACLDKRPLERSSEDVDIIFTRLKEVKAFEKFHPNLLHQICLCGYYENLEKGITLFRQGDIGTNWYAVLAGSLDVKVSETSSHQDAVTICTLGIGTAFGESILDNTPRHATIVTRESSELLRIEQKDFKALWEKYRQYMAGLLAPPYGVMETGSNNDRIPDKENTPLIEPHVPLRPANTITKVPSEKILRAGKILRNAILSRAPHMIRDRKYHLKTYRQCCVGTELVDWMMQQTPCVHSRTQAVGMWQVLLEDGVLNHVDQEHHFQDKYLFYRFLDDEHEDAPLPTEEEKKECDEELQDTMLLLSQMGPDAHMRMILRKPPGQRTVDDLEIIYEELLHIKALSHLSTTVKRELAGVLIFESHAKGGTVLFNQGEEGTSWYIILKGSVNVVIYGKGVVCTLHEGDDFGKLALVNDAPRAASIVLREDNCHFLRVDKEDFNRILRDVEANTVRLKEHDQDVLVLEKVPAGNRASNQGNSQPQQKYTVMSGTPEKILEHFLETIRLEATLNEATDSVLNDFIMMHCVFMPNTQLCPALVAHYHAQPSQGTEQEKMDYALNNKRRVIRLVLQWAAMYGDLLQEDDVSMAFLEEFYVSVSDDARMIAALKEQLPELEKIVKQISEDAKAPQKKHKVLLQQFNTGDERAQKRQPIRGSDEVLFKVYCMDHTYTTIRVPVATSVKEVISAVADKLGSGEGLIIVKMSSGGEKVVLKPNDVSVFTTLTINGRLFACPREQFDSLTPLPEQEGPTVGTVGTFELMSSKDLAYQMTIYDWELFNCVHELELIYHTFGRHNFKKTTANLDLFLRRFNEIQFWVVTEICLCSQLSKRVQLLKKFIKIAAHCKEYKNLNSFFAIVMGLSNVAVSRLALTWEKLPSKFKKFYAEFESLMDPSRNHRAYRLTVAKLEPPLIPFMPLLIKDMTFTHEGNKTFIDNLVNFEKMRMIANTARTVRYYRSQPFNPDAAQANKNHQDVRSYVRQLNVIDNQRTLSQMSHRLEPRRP

[3] = target: Rap guanine nucleotide exchange factor 4 (Homo sapiens) (UniProt Q8WZA2); assay: Confirmatory qHTS for antagonist of cAMP-regulated guanine nucleotide exchange factor 4 (EPAC2) (AID 1645885); further: nearly all actives have a fitted effect of over 25% in size; further: potency means the concentration at half of the fitted maximal effect
[4] = target: Rap guanine nucleotide exchange factor 3 (Homo sapiens) (UniProt O95398); assay: Counterscreen qHTS for antagonist of cAMP-regulated guanine nucleotide exchange factor 3 (EPAC1) (AID 1645888); further: % of control where 0% means no effect
Outline: (§1)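 Rap1B–BODIPY-GDP (250 nM) with 50 uM GDP; compounds pin-transferred to 9.74 nM–152 uM final (activator) or from 7.32 nM upwards (inhibitor). Fluorescence Ex/Em 480/540 nm read at 5 and 30 min, then after adding cAMP or buffer, at room temperature.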

[5] = target: Tumor susceptibility gene 101 protein (Homo sapiens) (UniProt Q99816); assay: qHTS Assay for Iinhibitors of HIV-1 Budding by Blocking the Interaction of PTAP/TSG101: Hit Validation (AID 651600); further: potency means the concentration at half of the fitted maximal effect; nearly all actives have a fitted effect of over 70% in size
Sequence of Tumor susceptibility gene 101 protein (Homo sapiens) (Q99816 whole entry, looked up, the tested form may be a part): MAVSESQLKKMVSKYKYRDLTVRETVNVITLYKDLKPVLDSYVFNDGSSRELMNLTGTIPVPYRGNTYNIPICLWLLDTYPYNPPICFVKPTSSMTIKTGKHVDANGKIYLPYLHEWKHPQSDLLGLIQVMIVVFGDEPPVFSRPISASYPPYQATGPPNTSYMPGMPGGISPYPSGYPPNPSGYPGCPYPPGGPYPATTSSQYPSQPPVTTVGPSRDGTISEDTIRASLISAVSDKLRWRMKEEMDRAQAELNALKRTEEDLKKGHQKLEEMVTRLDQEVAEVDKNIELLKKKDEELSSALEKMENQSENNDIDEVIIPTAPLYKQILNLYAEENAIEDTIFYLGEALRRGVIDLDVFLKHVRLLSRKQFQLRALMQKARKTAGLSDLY
Outline: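 Compounds are added to the Tsg101 binding domain (10 uM final) in pH 7.5 HEPES buffer. FITC-PTAP peptide follows at 50 nM final. After 20 min at r.t., polarized FITC emission is measured.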

[6] = target: Rap guanine nucleotide exchange factor 3 (Homo sapiens) (UniProt O95398); assay: Confirmatory qHTS for antagonist of cAMP-regulated guanine nucleotide exchange factor 3 (EPAC1) (AID 1645880);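 further: plate controls were DMSO only for no effect and full effect of the ATA control for full effect; nearly all actives have a fitted effect of over 55% in size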
Outline: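 Released BODIPY-GDP fluoresces less than Rap1-bound BODIPY-GDP; the signal is followed at 480/540 nm at 5-min intervals over 30 min, after 5 min at room temperature. Reactions contain 100 nM EPAC1, 250 nM RAP1B-BODIPY-GDP and 50 uM GDP; results are normalized to ATA and DMSO.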

[7] = target: Rap guanine nucleotide exchange factor 3 (Homo sapiens) (UniProt O95398); assay: Counterscreen qHTS for agonist of cAMP-regulated guanine nucleotide exchange factor 3 (EPAC1) (AID 1645889); further: nearly all actives have a fitted effect of over 40% in size; further: potency means the concentration at half of the fitted maximal effect; on activation: % of control where 0% means no effect
Outline: as §1

[8] = NFAT Signaling Pathway (AID 444; active means well fitted curve in either direction with a large enough effect, not every such curve was filed as active;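 further: carbachol stimulus at about its EC50 of 1 µM final; on the % scale 0 is the no-effect control and ±100 the full control effect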); conditions: Jurkat NFAT-bla M1, carbachol, beta-lactamase ratio, 5 h; at 17.2 µM (top of the series)
Outline: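 Jurkat cells with NFAT-driven β-lactamase reporter and co-expressed M1 receptor, stimulated with carbachol (final 1 uM, ~EC50), compound titration, 5 h at 37 °C. CCF4 loaded 1 h at RT; 460/530 nm ratio gave %activity and AC50.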

[9] = target: Glucocorticoid receptor (Homo sapiens) (UniProt P04150); assay: GR-GFP Redistribution (AID 450;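 active means compounds whose dose series gives a full or clear partial fitted curve of increased nuclear translocation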; further: potency means the concentration at half of the fitted maximal effect); conditions: U2OS GR-GFP nuclear translocation, laser cytometry, 2 h
Sequence of Glucocorticoid receptor (Homo sapiens) (P04150 whole entry, looked up, the tested form may be a part): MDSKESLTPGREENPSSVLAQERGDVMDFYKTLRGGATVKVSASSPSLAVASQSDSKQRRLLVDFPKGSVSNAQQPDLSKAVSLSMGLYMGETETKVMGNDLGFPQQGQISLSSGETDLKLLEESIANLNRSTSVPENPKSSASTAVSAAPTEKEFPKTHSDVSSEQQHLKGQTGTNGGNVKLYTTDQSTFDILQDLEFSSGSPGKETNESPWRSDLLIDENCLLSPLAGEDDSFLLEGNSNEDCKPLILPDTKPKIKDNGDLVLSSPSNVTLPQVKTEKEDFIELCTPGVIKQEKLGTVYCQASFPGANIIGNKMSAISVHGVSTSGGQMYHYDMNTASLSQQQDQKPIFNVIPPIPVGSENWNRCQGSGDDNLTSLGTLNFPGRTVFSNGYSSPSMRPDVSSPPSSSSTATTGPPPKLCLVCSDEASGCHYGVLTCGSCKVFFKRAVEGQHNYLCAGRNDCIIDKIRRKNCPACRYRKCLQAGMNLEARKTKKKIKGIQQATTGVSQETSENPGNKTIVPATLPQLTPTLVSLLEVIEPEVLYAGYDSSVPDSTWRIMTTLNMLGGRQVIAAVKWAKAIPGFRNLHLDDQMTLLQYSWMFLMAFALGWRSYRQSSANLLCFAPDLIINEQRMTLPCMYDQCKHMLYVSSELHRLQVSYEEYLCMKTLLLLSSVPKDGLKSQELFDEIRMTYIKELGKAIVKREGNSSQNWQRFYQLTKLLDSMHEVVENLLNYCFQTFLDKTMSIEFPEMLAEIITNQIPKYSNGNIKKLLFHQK

[10] = qHTS Assay for Identification of Small Molecule Agonists for Hypoxia Response Element Signaling Pathway (AID 914; active means well fitted activation curve with a large enough effect in the signal ratio, with a control signal flat, not every such curve was filed as active; the % refers to the signal ratio; further: potency means the concentration at half of the fitted maximal effect); conditions: ME-180 (cervical carcinoma) HRE-bla reporter, beta-lactamase ratio, CoCl2, 17 h; activation: active compounds read high
Outline: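 Cells were plated overnight, pin-dosed with compound in a titration series, co-stimulated with EC50 CoCl2 and incubated 17 hours at 37 degrees Celsius. CCF4 substrate was then loaded, and AC50 values came from the 460nm/530nm ratio.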

[11] = target: Lysosomal acid glucosylceramidase (Homo sapiens) (UniProt P04062); assay: Glucocerebrosidase-p2 (AID 348; in the data active means potency below about 10 µM; further: potency means the concentration at half of the fitted maximal effect); conditions: purified GBA, blue fluorogenic substrate, 40 min
Sequence of Lysosomal acid glucosylceramidase (Homo sapiens) (P04062 whole entry, looked up): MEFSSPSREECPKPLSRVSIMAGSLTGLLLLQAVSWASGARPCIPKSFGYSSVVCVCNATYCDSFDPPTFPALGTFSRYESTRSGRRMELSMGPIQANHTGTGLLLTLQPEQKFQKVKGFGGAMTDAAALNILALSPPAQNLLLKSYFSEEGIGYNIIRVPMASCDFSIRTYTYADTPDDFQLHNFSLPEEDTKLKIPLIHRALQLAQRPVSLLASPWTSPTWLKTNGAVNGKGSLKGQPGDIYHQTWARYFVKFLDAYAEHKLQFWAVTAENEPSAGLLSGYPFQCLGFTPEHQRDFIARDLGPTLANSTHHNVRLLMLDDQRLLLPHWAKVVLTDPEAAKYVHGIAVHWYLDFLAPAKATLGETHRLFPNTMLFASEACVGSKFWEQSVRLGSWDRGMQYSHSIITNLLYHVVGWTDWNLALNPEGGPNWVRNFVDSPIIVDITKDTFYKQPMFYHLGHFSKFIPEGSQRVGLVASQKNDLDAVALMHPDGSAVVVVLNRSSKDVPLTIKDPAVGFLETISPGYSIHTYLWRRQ
Outline: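 Normal human glucocerebrosidase (0.2 nM) with blue fluorogenic substrate (80 uM final) in citrate/phosphate pH 5.9 with 10mM sodium taurocholate, 0.01% tween-20; 40 min RT, NaOH/glycine stop; fluorescence Ex 365/Em 440; AC50 from a titration from 0.6 nM upwards.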

[12] = AP1 Signaling Pathway (AID 357; active means well fitted curve in either direction with a large enough effect, not every such curve was filed as active;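 further: ME-180 reporter cells stimulated with EGF at its EC50 level; on the % scale 0 is the no-effect control and ±100 the full control effect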)
Outline: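 Modulation of EGF-driven AP-1 transcription was assessed with a beta-lactamase reporter in ME-180 cells. Compound and EC50 EGF were co-incubated 5 hours at 37 °C before 2.5-hour CCF4 loading at room temperature and dual-emission reading.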

[13] = target: Cytochrome P450 1A2 (Homo sapiens) (UniProt P05177); assay: p450-cyp1a2 (AID 410; calls by dose curve; further: potency means the concentration at half of the fitted maximal effect)
Sequence of Cytochrome P450 1A2 (Homo sapiens) (P05177 whole entry, looked up): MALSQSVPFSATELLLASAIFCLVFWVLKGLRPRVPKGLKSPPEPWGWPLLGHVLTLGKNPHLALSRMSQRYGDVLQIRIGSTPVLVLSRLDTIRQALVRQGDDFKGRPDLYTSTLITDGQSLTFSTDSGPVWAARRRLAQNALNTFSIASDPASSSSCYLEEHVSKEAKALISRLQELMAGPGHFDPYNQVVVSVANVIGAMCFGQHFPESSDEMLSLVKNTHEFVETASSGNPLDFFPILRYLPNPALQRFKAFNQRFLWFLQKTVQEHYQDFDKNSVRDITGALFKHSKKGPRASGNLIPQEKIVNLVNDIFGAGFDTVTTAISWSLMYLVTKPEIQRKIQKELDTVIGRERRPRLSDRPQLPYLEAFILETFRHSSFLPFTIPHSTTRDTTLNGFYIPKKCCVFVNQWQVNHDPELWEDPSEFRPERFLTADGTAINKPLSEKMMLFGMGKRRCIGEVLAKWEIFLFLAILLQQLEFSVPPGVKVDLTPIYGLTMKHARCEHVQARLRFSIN
Outline: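 Read-out is luminescence from luciferin produced by CYP1A2 demethylation of Luciferin-ME (100uM, at Km). Detection reagent stopped the 60 min NADPH-dependent reaction; signals were normalized to 57 uM furafylline.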

[14] = Stat Signaling Pathway (AID 446; active means well fitted curve in either direction with a large enough effect, not every such curve was filed as active;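 further: ME-180 cervical cancer cells given 40 pM IL-6 alongside compound; SIE-controlled beta-lactamase reporter measured as 460/530 nm FRET emission ratio; on the % scale 0 is the no-effect control and ±100 the full control effect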)
Outline: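 Normalization used AC90 stimulation (300 pM IL-6) and AC90 inhibition (125 nM pan-JAK inhibitor at 40 pM IL-6). The underlying signal is SIE-driven beta-lactamase in ME-180 cells after 5 h IL-6 exposure with compound.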

[15] = target: Glucocorticoid receptor (Homo sapiens) (UniProt P04150); assay: GR-EFC Redistribution (AID 451; calls by dose curve; further: potency means the concentration at half of the fitted maximal effect); conditions: CHO-K1 GR-EFC translocation, beta-gal luminescence, 2 h
Outline: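 CHO-K1 cells expressing nuclear EA and GR-ED fragments of b-gal; compounds titrated up to 46 uM final, 2 h at 37 C. GR nuclear translocation read as complemented b-gal luminescence after 1 h RT detection.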

[16] = target: Mitogen-activated protein kinase 10 (Mus musculus) (UniProt Q61831); assay: JNK3 AlphaScreen Assay (AID 530; active means well fitted curve in either direction with a large enough effect, not every such curve was filed as active;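 further: kinase came from lysate of stimulated human HepG2 cells; signal reports phosphorylation of biotinylated GST-cJun 1-79 at Ser73 with 10 µM ATP; on the % scale 0 is the no-effect control and ±100 the full control effect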)
Outline: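 HepG2 lysate (IL-1b/TNFa pre-activated) + biotin-GST-cJun 1-79 + anti-pSer73 cJun; cpd titration, 15 min RT; ATP 10 uM start; Tris pH 7.6, MgCl2, DTT, vanadate; beads in EDTA buffer; AlphaScreen.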

[17] = target: 3',5'-cyclic-AMP phosphodiesterase 4B (Homo sapiens) (UniProt Q07343); assay: qHTS Assay for Inhibitors of PDE-IV (AID 607; active means well fitted activation curve with a large enough effect in the main read-out, with a control signal flat, not every such curve was filed as active; further: % of control where 0% means no effect)
Sequence of 3',5'-cyclic-AMP phosphodiesterase 4B (Homo sapiens) (Q07343 whole entry, looked up): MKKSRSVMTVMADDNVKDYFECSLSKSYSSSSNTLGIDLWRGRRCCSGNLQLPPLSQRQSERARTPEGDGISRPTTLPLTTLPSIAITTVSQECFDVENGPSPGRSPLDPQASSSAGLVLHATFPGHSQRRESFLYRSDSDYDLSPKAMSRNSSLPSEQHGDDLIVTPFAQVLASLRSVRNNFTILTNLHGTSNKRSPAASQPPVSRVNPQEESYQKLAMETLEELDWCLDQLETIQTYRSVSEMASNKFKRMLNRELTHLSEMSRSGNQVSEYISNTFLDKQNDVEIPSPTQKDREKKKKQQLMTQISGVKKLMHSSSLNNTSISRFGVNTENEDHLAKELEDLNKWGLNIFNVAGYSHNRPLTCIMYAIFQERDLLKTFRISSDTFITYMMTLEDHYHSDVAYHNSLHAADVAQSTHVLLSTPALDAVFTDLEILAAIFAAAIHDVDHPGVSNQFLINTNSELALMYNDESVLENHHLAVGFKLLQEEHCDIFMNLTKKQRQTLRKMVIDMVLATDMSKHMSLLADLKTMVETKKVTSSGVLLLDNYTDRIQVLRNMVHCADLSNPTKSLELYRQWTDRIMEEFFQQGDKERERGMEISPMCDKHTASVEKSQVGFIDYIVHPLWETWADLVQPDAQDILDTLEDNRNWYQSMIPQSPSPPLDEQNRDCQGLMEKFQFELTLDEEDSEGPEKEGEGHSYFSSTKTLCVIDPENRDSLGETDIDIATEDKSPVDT
Outline: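 HEK293 ACTOne cells with CNG channel (1000/well), endogenous PDE4; membrane potential dye, compounds up to 22.9 uM final. Fluorescence Ex 535/Em 590; RO 20-1724 (100 uM final) as reference.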

COc1ccc(CN2C(=O)NC(=O)/C(=C\c3ccco3)C2=O)cc1
inactive: Potency [1] | Potency [2] | Potency [3] | outcome [4]

Nc1ccc2nonc2c1[N+](=O)[O-]
active: Potency [5] 14.6 µM | Potency [2] 112 µM | Potency [3] 47.8 µM | Potency [7] 63.1 µM
inactive: Potency [6] | outcome [4]

CCCNC1=C(C)C(=O)C2=C(C1=O)C(COC(N)=O)[C@]1(OC)C3NC3CN21 (stereo partly specified)
inactive: Potency [1] | Potency [2] | Potency [3] | outcome [4]

O=C1NC(=O)N(Cc2ccc(F)cc2)C(=O)/C1=C\C=C\c1ccco1
inactive: Potency [1] | activation [2] 3.22% [at 17.1 µM, percent relative to cAMP agonist control] | activity change, negative = inhibition [3] -5.04% [at 12.7 µM] | activity change, negative = inhibition [4] 6.52% [at 30.8 µM] | activation [7] 7.61% [at 30.8 µM]

CCCCC/C(=N/O)c1c(C)[nH]c2ccccc12
inactive: Potency [1] | Potency [2] | Potency [3] | outcome [4] | Potency [7]

COCCNC(=O)Cn1cc(/C=C2\C(=O)NC(=O)N(c3ccccc3F)C2=O)c2ccccc21
inactive: Potency [1] | Potency [2] | Potency [3] | outcome [4]

Cn1cccc1/C=C1/C(=O)NC(=O)N(Cc2ccc(F)cc2)C1=O
inactive: Potency [1] | Potency [2] | Potency [3] | outcome [4]

CCOC(=O)c1cc(CC)sc1/N=C/C1C(=O)NC(=S)NC1=O
inactive: Potency [6] | activity change, negative = inhibition [3] -21.4% [at 12.7 µM] | activity change, negative = inhibition [4] -8.68% [at 30.8 µM]

CCCCN1C(=O)/C(=C/c2ccc(N(C)C)cc2)C(=O)N(Cc2ccco2)C1=O
inactive: Potency [1] | activation [2] 15.2% [at 17.1 µM, percent relative to cAMP agonist control] | activity change, negative = inhibition [3] 35.5% [at 12.7 µM] | activity change, negative = inhibition [4] 25.6% [at 30.8 µM]

Cc1cccc(OCCn2cccc2/C=C2/C(=O)NC(=O)N(Cc3ccco3)C2=O)c1
inactive: Potency [1] | Potency [2] | Potency [3] | outcome [4]

Nc1c2c(nc3sc4c(c13)CCCC4)CCCC2
inactive: Potency [1] | activation [2] 3.84% [at 17.1 µM, percent relative to cAMP agonist control] | activity change, negative = inhibition [3] -3.15% [at 12.7 µM] | activity change, negative = inhibition [4] 4.03% [at 30.8 µM] | activation [7] 3.23% [at 30.8 µM]

Cc1ccc(-n2c(O)c(C=NCc3ccco3)c(=O)[nH]c2=S)cc1C
inactive: Potency [1] | Potency [2] | Potency [3] | outcome [4]

COc1ccc(-n2c(/C=C/c3ccc(O)c(O)c3)nc3ccccc3c2=O)cc1
inactive: Potency [1] | Potency [2] | Potency [3] | outcome [4]

Cc1cccc(C)c1-n1nnnc1C(c1ccccc1OC(F)(F)F)N1CCC(n2c(=O)[nH]c3ccccc32)CC1 (stereo unspecified)
inactive: Potency [1] | Potency [2] | Potency [3] | outcome [4] | Potency [7]

O=C1NC(=O)N(Cc2ccc(F)cc2)C(=O)/C1=C\c1ccoc1
inactive: Potency [1] | Potency [3] | outcome [4]

NS(=O)(=O)c1ccc(-c2ccc(C=C3C(=O)NC(=O)NC3=O)o2)cc1
inactive: Potency [1] | Potency [2] | Potency [3] | outcome [4] | Potency [7]

Cc1ccccc1-c1nc(CN2C(=O)CN=C(c3ccccc3)c3ccccc32)c(C)o1
inactive: Potency [1] | Potency [2] | outcome [4]

CCOC(=O)[C@]12Cc3cc(Cl)ccc3[C@H]1N(CC(=O)OC)C(=O)c1ccccc12
inactive: Potency [1] | Potency [2] | outcome [4] | Potency [7]

Nc1c(C(=O)NCc2ccco2)c2nc3ccccc3nc2n1Cc1ccc(F)cc1
active: activity change, negative = inhibition [8] 108% [activator] | Potency [10] 7.94 µM
inactive: Potency [9] > 20.6 µM | Potency [1] | Potency [2] | Potency [3] | outcome [4] | Potency [7]

O=C1NC(=S)NC(=O)C1=Cc1cccc2cc3ccccc3cc12
inactive: Potency [11] > 11.4 µM | outcome [12] | outcome [14] | Potency [9] > 46 µM | Potency [15] > 9.22 µM | activity change, negative = inhibition [16] -7.37% [at 11.4 µM] | Potency [17] | Potency [1] | Potency [2] | outcome [4]
active: Potency [13] 0.398 µM

O=C1NC(=O)N(Cc2ccccc2)C(=O)/C1=C\c1ccco1
inactive: Potency [1] | activation [2] 4.68% [at 17.1 µM, percent relative to cAMP agonist control] | activity change, negative = inhibition [3] 4.49% [at 12.7 µM] | activity change, negative = inhibition [4] 0.623% [at 30.8 µM] | activation [7] 12.3% [at 30.8 µM]

COc1cccc(C(c2nnnn2Cc2ccccc2)N2CCC(n3c(=O)[nH]c4ccccc43)CC2)c1OC (stereo unspecified)
inactive: Potency [1] | Potency [2] | outcome [4]

Cn1ncnc2c(=O)n(C)c(=O)nc1-2
inactive: Potency [1] | Potency [2] | Potency [3] | outcome [4] | Potency [7]

Cc1cccc(CN2C(=O)CN=C(c3ccccc3)c3cc(Cl)ccc32)c1
inactive: Potency [2] | outcome [3] inactive [at 12.7 µM] | outcome [4]
